Here are results for ten compounds from PubChem BioAssay (NCATS).

A short description of experiment [1]: qHTS for differential inhibitors of proliferation of Plasmodium falciparum line Dd2 (AID 1882). Further: nearly all actives have a fitted effect of over 65% in size. Further: potency means the concentration at half of the fitted maximal effect. The settings on record: Potency: Plasmodium falciparum Dd2 proliferation inhibition. The essentials: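 RBC culture, 0.3% parasitemia / 2.5% Hct final; cpd added by pin tool in DMSO; 72 h, 37 C, 5% CO2; lysis buffer + SYBR Green I, o/n RT dark; FI 485/535; norm. to artemisinin 0.29 uM and DMSO.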

A short description of experiment [2]: qHTS for differential inhibitors of proliferation of Plasmodium falciparum line W2 (AID 1883).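 Further: parasites grown with compound for 72 h before lysis and staining.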 Further: potency means the concentration at half of the fitted maximal effect. The settings on record: Potency: Plasmodium falciparum W2 proliferation inhibition. (In general: Quantitative high-throughput screening tests each substance at several concentrations.)
The nature of experiment [3]: qHTS for differential inhibitors of proliferation of Plasmodium falciparum line HB3 (AID 1886).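 Further: parasites grown with compound for 72 h before SYBR Green readout.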 Further: potency means the concentration at half of the fitted maximal effect. The following applies: Potency: Plasmodium falciparum HB3 proliferation inhibition.
Experiment [4] deals with Ferritin light chain (Equus caballus) (UniProt P02791). In words: qHTS Validation Assay for Identification of Novel General Anesthetics (AID 2323). Further: series mostly up to about 77 µM. The essentials:
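Horse-spleen apoferritin (10 uM) in PBS with 50% saturated 1-aminoanthracene; compounds pin-transferred, 10 min at room temperature. Fluorescence read at 380/535 nm, normalized to free 1-AMA and 1-AMA/apoferritin values; four-parameter Hill fit.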

In experiment [5] the target is ATP-dependent DNA helicase Q1 (Homo sapiens) (UniProt P46063). The experiment can be described thus: qHTS Validation Assay for Inhibitors of RecQ-Like Dna Helicase 1 (RECQ1) (AID 2353). The essentials: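 RECQ1T1 50 nM; forked duplex (20 bp + 30-nt ss tails) 200 nM, ATP 2 mM final; pH 8.0, 2 mM MgCl2, 2.5 ug/ml poly(dI-dC); 15 min compound preincubation; discontinuous kinetic read over 2 h at RT.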

A short description of experiment [6]: Cytometric Cell-Based qHTS for Inhibitors of the mTORC1 Signaling Pathway in MEF (Tsc2-/-, p53-/-) Cells (AID 2660).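 Further: Tsc2 and p53 null MEFs carrying empty vector with compound for 24 h; percent of cells above a phospho-rpS6 to PI ratio cutoff in each well; series mostly up to about 38 µM.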 The essentials:
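Immunofluorescence qHTS of rpS6 Ser235/236 phosphorylation: MEFs (Tsc2-/-, p53-/-) treated 24 h, 37 C, in DMEM + 10% FBS. Alexa-488 signal normalized to PI count, referenced to rapamycin (7.5 nM) and DMSO; PI cell number recorded for viability.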

Experiment [7] in a line: High Content Imaging Cell-Based qHTS for Inhibitors of the mTORC1 Signaling Pathway in MEF (Tsc2-/-, p53-/-) Cells (AID 2666).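 Further: percent of cells scored positive for phospho-rpS6 Ser235/236 immunostaining by imaging.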 Summed up:
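Tsc2-/-, p53-/- MEFs (empty-vector stable) grown in DMEM + 10% FBS were exposed to compounds for 24 hrs at 37 degree Celsius, fixed, and stained with Alexa-488 anti-phospho-rpS6 Ser235/236 plus Hoechst. Imaging gave the percentage of positive cells per well.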

A short description of experiment [8]: High Content Imaging Cell-Based qHTS for Inhibitors of the mTORC1 Signaling Pathway in MEF Cells (AID 2667). Further: potency means the concentration at half of the fitted maximal effect. Summed up: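 Tsc2-/-, p53-/- MEFs stably re-expressing WT Tsc2, grown in DMEM + 10% FBS, were treated with compounds for 24 hrs at 37 degree Celsius, fixed, and stained with Alexa-488 phospho-rpS6 Ser235/236 antibody plus Hoechst; results given as % positive cells.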

A short description of experiment [9]: Cytometry Cell-Based qHTS for Inhibitors of the mTORC1 Signaling Pathway in MEF cells (AID 2668). Further: potency means the concentration at half of the fitted maximal effect. Summed up: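 MEFs (Tsc2-/-, p53-/- stably expressing WT Tsc2) treated 24 h at 37 degree Celsius, fixed, stained with Alexa-488 anti-phospho-rpS6 Ser235/236 and propidium iodide; Acumen laser scanning. Reported as % positive cells, phospho-S6 normalized to PI.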

Experiment [10] is described as follows: Validation screen for small molecules that induce DNA re-replication in MCF 10A normal breast cells (AID 463097). Further: nearly all actives have a fitted effect of over 60% in size. Summed up:
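MCF 10A cells exposed to compound 48 hr at 37 C, 5% CO2, then Hoechst-stained 40 min. Laser-scanning imaging of nuclear DNA content (405 nm ex, 500-530 nm em); re-replication scored as rise in nuclei with elevated fluorescence intensity.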

The target of experiment [11] is Ubiquitin carboxyl-terminal hydrolase 2 (Homo sapiens) (UniProt O75604). In words: qHTS Validation Assay for Inhibitors of Ubiquitin-specific Protease USP2a Using CHOP2 as the Reporter (AID 463106). Summed up: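 Readout was coupled fluorescence (Ex 485/Em 531 nm), read 60 min after adding 25 nM final Ub-CHOP2 and 25 nM reporter substrate. Beforehand, 10 nM final USP2 core had 30 min at RT with compound in pH 8.0 buffer. Curves were fitted after normalization to NEM and flagged for artifacts using time-zero reads.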

Experiment [12] addresses DNA polymerase III PolC-type (Bacillus subtilis (strain 168)) (UniProt P13267). The experiment can be described thus: qHTS Validation Assay for the Inhibitors of DNA Replication in Gram-Positive Bacteria (AID 485295). Further: potency means the concentration at half of the fitted maximal effect. The essentials:
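Reconstituted B. subtilis Pol III holoenzyme (PolC, beta clamp, SSB, primase) preincubated with compound, then M13Gori single-stranded circular template with dNTPs/NTPs added; room temperature reaction. Stopped with EDTA/PicoGreen; dsDNA fluorescence read, EDTA as full-inhibition control.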

Experiment [13] concerns the target Tumor susceptibility gene 101 protein (Homo sapiens) (UniProt Q99816). In words: qHTS Validation Assay for Iinhibitors of HIV-1 Budding by Blocking the Interaction of PTAP/TSG101 (AID 485342; calls by dose curve). The essentials:
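Tsg101 binding domain (10 uM) with FITC-labeled PTAP peptide (50 nM) in HEPES pH 7.5 buffer, 20 min at r.t. with compounds. Binding measured by fluorescence polarization.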

Experiment [14] can be described thus: qHTS Validation Assay to Find Inhibitors of Chronic Active B-Cell Receptor Signaling (AID 485345; active means well fitted curve in the direction sought with a large enough effect in the main read-out, with a control signal flat, not every such curve was filed as active). Summed up: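 Read-out: ratio of filter-corrected green (IkappaBalpha fusion) to red (native) luciferase signal in doxycycline-induced TMD8 cells after 4 h at 37C. Titration spanned 46 uM–3 nM; Data were normalised to basal cells and 10 uM MG-132 wells.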
Experiment [15] deals with Beta-2 adrenergic receptor (Homo sapiens) (UniProt P07550). In words: qHTS validation assay of beta-arrestin-biased ligands of beta2-adrenergic receptor (AID 485366). Summed up:
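Agonism was measured as beta-arrestin recruitment to recombinant beta2-AR, releasing tTA to drive luciferase. Cells were exposed for 18 hr at 37 degrees C to a series up to 46 microM. %Activity from corrected luminescence gave concentration-response curves.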

In experiment [16] the target is RecQ-like DNA helicase BLM (Homo sapiens) (UniProt P54132). The experiment can be described thus: qHTS Validation Assay for Inhibitors of Bloom's syndrome helicase (BLM) (AID 2364). Summed up:
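Forked 20-bp duplex substrate (200 nM, TAMRA/BHQ-2) plus 2 mM ATP added after 15 min compound preincubation with 50 nM enzyme, pH 8.0, poly(dI-dC) 2.5 ug/ml. Strand separation followed by fluorescence (525/598 nm) over 2 h, normalized to enzyme-free and DMSO controls.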

Experiment [17] can be described thus: qHTS Assay for Modulators of Human Peripheral Myelin Protein 22 (PMP22) Expression/Activity (AID 1967; active means well fitted curve in the direction sought with a large enough effect in the signal ratio; the % refers to the signal ratio). Summed up:
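Mouse MSC80 Schwann cells carrying Pmp22 promoter–green click beetle luciferase plus EF-alpha–red luciferase control, dosed 24 h at 37 °C. Dual-filter luminescence, overlap-corrected; %Activity from green/red ratio normalised to untreated cells, concentration-response curves fitted.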

Results filed as inconclusive are left out. The source made the active and inactive calls. Unless noted, the call rests on the fitted dose curve; in most records, active means well fitted curve in the direction sought with a large enough effect; inconclusive means small, poorly fitted or top-dose-only effect, or another doubt; inactive means no such curve, though single readings can be large; an effect the other way counts as inactive or inconclusive.

Sequence of ATP-dependent DNA helicase Q1 (Homo sapiens) (P46063 whole entry, looked up): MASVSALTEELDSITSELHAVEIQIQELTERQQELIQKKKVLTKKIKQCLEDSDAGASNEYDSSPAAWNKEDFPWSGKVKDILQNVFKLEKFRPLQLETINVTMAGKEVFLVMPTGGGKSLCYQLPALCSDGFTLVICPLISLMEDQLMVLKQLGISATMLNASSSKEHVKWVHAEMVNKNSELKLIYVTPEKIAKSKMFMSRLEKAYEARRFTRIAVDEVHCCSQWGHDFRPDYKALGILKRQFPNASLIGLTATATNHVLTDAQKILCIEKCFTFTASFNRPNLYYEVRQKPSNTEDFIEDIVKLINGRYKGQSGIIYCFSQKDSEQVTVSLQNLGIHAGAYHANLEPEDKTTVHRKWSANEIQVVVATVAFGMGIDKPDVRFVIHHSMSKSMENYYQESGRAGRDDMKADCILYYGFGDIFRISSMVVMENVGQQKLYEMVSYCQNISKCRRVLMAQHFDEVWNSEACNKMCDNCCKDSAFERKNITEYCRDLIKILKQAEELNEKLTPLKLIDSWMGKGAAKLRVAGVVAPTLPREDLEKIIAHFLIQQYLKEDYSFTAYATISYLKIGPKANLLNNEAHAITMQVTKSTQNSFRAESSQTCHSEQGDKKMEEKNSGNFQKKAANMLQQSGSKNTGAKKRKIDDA
Sequence of Tumor susceptibility gene 101 protein (Homo sapiens) (Q99816 whole entry, looked up, the tested form may be a part): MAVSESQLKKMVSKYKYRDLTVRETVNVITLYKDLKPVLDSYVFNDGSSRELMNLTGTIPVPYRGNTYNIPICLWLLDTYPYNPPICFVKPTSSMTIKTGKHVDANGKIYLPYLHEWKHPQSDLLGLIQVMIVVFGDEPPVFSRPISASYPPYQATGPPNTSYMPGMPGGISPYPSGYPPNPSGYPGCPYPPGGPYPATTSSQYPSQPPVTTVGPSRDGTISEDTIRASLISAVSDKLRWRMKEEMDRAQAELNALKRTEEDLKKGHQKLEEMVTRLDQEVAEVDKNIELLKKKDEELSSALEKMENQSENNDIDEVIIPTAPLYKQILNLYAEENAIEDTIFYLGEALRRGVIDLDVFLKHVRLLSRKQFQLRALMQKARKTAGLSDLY
Sequence of Beta-2 adrenergic receptor (Homo sapiens) (P07550 whole entry, looked up): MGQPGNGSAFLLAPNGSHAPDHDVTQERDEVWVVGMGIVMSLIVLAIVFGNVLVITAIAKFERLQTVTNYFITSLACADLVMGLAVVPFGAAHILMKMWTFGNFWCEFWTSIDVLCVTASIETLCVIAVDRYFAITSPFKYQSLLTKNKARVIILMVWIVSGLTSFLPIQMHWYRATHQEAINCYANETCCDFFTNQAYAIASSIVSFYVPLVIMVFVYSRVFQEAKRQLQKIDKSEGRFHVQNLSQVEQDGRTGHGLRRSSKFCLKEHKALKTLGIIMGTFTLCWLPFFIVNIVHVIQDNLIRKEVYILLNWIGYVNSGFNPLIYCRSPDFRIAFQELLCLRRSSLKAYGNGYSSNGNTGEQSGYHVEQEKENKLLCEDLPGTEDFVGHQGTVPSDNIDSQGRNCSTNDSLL
Sequence of Ferritin light chain (Equus caballus) (P02791 2-175 limits assumed): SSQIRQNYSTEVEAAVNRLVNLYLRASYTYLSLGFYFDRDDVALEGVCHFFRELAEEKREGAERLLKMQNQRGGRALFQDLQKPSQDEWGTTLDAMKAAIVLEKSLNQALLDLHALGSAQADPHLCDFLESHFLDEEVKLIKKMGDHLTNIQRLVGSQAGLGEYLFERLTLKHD
Sequence of Ubiquitin carboxyl-terminal hydrolase 2 (Homo sapiens) (O75604 whole entry, looked up): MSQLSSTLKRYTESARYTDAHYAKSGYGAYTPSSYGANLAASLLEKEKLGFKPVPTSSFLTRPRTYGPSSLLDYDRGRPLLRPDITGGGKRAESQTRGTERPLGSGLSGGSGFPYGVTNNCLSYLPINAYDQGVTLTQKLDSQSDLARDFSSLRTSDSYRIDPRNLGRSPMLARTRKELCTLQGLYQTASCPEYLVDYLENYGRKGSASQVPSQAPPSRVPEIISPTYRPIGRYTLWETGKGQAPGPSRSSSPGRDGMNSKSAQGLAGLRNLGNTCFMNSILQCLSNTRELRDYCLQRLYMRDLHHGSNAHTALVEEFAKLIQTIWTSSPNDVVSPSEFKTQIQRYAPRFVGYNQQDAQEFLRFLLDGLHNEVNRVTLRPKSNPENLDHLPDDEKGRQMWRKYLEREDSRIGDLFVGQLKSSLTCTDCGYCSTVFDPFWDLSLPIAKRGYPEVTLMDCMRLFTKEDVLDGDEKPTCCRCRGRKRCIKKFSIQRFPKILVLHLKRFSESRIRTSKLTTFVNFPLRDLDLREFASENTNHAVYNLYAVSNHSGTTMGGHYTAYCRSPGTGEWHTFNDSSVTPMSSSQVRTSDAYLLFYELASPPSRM
Sequence of DNA polymerase III PolC-type (Bacillus subtilis (strain 168)) (P13267 whole entry, looked up): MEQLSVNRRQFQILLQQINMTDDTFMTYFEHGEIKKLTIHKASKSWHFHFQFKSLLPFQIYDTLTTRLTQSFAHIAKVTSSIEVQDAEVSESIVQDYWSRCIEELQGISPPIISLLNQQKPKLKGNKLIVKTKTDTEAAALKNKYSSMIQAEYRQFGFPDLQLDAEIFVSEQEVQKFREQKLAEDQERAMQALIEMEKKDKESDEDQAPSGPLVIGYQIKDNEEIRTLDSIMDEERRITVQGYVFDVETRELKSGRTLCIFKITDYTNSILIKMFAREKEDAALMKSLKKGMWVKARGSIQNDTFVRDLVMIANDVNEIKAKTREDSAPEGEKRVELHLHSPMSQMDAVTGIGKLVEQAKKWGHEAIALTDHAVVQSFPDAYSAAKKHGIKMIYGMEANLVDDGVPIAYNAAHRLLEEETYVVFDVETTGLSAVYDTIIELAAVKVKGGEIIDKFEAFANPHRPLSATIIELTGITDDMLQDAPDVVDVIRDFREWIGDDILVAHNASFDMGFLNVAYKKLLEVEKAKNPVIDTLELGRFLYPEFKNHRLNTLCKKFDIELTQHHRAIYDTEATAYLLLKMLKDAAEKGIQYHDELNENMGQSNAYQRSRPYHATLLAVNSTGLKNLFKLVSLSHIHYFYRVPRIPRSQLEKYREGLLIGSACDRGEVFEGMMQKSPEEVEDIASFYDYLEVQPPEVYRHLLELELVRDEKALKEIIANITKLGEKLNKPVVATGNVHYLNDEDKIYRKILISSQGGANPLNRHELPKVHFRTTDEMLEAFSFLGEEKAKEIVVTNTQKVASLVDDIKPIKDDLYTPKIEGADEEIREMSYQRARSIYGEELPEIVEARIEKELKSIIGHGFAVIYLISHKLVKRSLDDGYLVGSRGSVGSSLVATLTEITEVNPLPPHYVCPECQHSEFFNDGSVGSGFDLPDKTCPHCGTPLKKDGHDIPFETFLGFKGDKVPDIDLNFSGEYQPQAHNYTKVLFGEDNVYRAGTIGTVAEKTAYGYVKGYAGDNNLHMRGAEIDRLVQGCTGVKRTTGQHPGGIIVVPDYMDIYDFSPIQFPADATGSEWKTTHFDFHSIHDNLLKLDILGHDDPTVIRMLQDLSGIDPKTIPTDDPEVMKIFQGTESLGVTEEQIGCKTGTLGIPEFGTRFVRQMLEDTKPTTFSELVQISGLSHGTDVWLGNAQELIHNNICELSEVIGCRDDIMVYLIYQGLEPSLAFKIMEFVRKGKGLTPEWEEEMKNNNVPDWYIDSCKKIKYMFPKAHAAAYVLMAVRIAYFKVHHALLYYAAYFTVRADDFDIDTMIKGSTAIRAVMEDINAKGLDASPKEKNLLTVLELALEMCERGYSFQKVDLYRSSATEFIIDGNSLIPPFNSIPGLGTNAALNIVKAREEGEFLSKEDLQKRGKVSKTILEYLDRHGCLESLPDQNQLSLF

With `NC(C(=O)N[C@@H]1C(=O)N2C(C(=O)O)=C(Cl)CS[C@H]12)c1ccccc1` (some centres undefined), the Potency result in experiment [1], in experiment [2], in experiment [3], in experiment [4], in [5] and in experiment [7] was “inactive” throughout. Moreover, the Potency entry in experiment [8], in [9], in experiment [10], in experiment [11] and in [12] was “inactive” throughout. The outcome in experiment [6], in experiment [13], in experiment [14] and in [15] was inactive.

In the case of `O=C(O)C1CN(CCCP(=O)(O)O)CCN1` (centres undefined), the Potency result in experiment [1], in experiment [2], in [3], in experiment [4], in [16] and in experiment [7] was “inactive” in each case. Also, the Potency result in experiment [8], in experiment [9], in [10], in [11] and in experiment [12] was “inactive” each time. Also, the compound was called inactive in experiment [6], in [14] and in experiment [15].

As for `CCCCCCCC/C=C\CCCCCCCC(=O)NCCc1ccc(O)c(O)c1`, the Potency in [1] was 8.91 µM (active); in experiment [2] it was 7.94 µM (active); in experiment [3], 12.6 µM (active); in experiment [8] it was 5.21 µM (active); in experiment [9] it was 3.69 µM (active); in [12] it was 18.9 µM (active). Further, the Potency entry in experiment [5] and in experiment [11] was “inactive” each time. For the same compound, the compound was called inactive in experiment [15].

In the case of `CCCCCCN(CCCCCC)C(=O)Cc1c(-c2ccc(F)cc2)[nH]c2ccccc12`, the results for the Potency in experiment [1], in experiment [2] and in experiment [3] were 10 µM (active), 3.55 µM (active) and 7.08 µM (active), respectively. Further, the call in experiment [6], in [13], in experiment [14] and in [15] was inactive. The Potency entry in experiment [7], in experiment [8], in [10], in experiment [11] and in experiment [12] was “inactive” throughout.

For the compound `COc1ccccc1N1CCN(CCCCN2C(=O)c3ccccc3C2=O)CC1`, the Potency entry in [1], in [4], in experiment [5], in experiment [16], in experiment [7] and in [8] was “inactive” in each case. Moreover, the Potency result in experiment [9], in experiment [10], in [11] and in experiment [12] was “inactive” each time. In addition, the Potency in experiment [2] is 3.55 µM (active). For the same compound, the call in experiment [17], in experiment [6] and in experiment [13] was inactive.

As for `C[C@@]1(C2CCCC2)Cc2cc(OCC(=O)O)c(Cl)c(Cl)c2C1=O`, the Potency entry in experiment [1], in experiment [2], in experiment [3], in experiment [4], in [5] and in [8] was “inactive” throughout. Further, the Potency result in experiment [10], in [11] and in experiment [12] was “inactive” each time. In addition, the call in experiment [6], in experiment [13] and in experiment [15] was inactive.

For `Cn1c(=O)[nH]c2ncn(C)c2c1=O`, the Potency result in experiment [1], in [2], in experiment [4], in experiment [7], in [8] and in [9] was “inactive” each time. In addition, the Potency entry in experiment [10], in experiment [11] and in [12] was “inactive” in each case. Moreover, the Potency in experiment [3] is 12.6 µM (active). The result in [6], in experiment [13], in [14] and in [15] was inactive.

Take `CC(C)NC[C@H](O)COc1ccc(CC(N)=O)cc1`: the Potency result in experiment [1], in experiment [2], in experiment [3], in experiment [4], in [5] and in experiment [7] was “inactive” in each case. In addition, the Potency entry in experiment [8], in experiment [9], in [10], in [11] and in experiment [12] was “inactive” each time. Moreover, the result in experiment [13] and in [14] was inactive.

Turning to `O=C(O)c1ccccc1Nc1ccccc1`, the Potency entry in [1], in experiment [2], in [3], in [4], in experiment [5] and in experiment [7] was “inactive” throughout. The Potency entry in [9], in experiment [10], in experiment [11] and in experiment [12] was “inactive” in each case. Also, the compound was classed as inactive in [14] and in experiment [15].

Turning to `N[C@@H](CCC(=O)N[C@H](CSN=O)C(=O)NCC(=O)O)C(=O)O`, the Potency entry in [1], in experiment [2], in [3], in [4], in experiment [5] and in [7] was “inactive” throughout. Further, the Potency result in experiment [8], in experiment [9], in experiment [10], in [11] and in [12] was “inactive” each time. Besides, the outcome in experiment [13], in experiment [14] and in experiment [15] was inactive.
